Compound activity (PubChem)
Pf Dd2 growth: blocks in vitro growth of P. falciparum Dd2 | P. falciparum Dd2 growth, SYBR Green, 72 h | Potency, µM (titrated, usually from 28.9 µM), for the others: at the top dose activity, negative = inhibition, usual class: inhibitors | actives 4.3% (n = 120,000); active means well fitted inhibition curve with a large enough effect;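 further: plate controls were DMSO vehicle for no effect and reference drug for full effect; nearly all actives have a fitted effect of over 65% in size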
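Readout: SYBR Green fluorescence, 485 nm excitation, 535 nm emission, after ~16 h lysis at 37C. Before that, Dd2-infected red cells (2.5% hematocrit) grew 72 h with compound, 29 uM top final concentration.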
* marks the source's active call; other numbers are inactive results; [ ] = remark or other dose. The entries come from a sample that favours hits as a whole. Potency means the concentration at half of the fitted maximal effect.

What do the screens show for `O=C(c1ccccc1F)N1CCC(Cc2nc(C3CCOCC3)no2)CC1`?
Pf Dd2 growth: 17%

What do the screens show for `O=C(c1ccccc1)N1CCCCC12Cc1ccccc1NC2=O` (stereo not given)?
Pf Dd2 growth: inactive

What do the screens show for `COCC(=O)N[C@@H]1CN(Cc2ccccc2C)C[C@H]1CO`?
Pf Dd2 growth: -17%

Results for COc1ccc(NC(=O)C(=O)NCCc2ccc(OC)c(OC)c2)c(OC)c1 ?
Pf Dd2 growth: -16%

How did CC(C)c1nnc(C2CN(C(=O)c3ccc(OC(F)(F)F)cc3)CC23CCOCC3)o1 (stereo not given) do in these assays?
Pf Dd2 growth: inactive

Results for CC(C(=O)NCc1nnc2ccc(-c3ccccc3)nn12)c1ccccc1 (stereo not given) ?
Pf Dd2 growth: -23%

Results for O=C(Cc1cccc(C(F)(F)F)c1)N1CCCc2ncc(C(=O)N3CCCC[C@@H]3Cc3ccccc3)cc21 ?
Pf Dd2 growth: 11µM*

How did COc1ccc(C(=O)NCCn2cccc2-c2nc(-c3ccccc3)no2)cc1 do in these assays?
Pf Dd2 growth: inactive

What do the screens show for `CCN(CC)CCNCc1ccc(-c2ccccc2)o1`?
Pf Dd2 growth: 3.2µM*

How did CS(=O)(=O)c1ccc(-c2cnc([C@@H]3COCCN3Cc3ccccc3O)[nH]2)cc1 do in these assays?
Pf Dd2 growth: inactive

How did O=S1(=O)c2ccccc2N(Cc2ccccc2)c2ccccc21 do in these assays?
Pf Dd2 growth: inactive

What do the screens show for `CCCc1ccc(S(=O)(=O)N2CCC(n3cnnc3C)CC2)cc1`?
Pf Dd2 growth: -28%

What do the screens show for `COc1ccc(Cn2c(C3CCN(C(=O)C4CCCCC4)CC3)n[nH]c2=O)cc1`?
Pf Dd2 growth: -7%

Results for COc1ccc(Nc2c3c(nc4ccc(NC(=O)c5ccc(F)cc5)cc24)CCCC3)cc1OC ?
Pf Dd2 growth: 4µM*

Results for O=C(c1cccs1)N1CCCC(n2cc(-c3nc(-c4ccccc4)no3)nn2)C1 (stereo not given) ?
Pf Dd2 growth: -3%

Results for COc1ccc(CNC(=O)c2cnn(-c3ccc(OC)cc3)c2C2CCN(C(=O)OC(C)(C)C)CC2)cc1 ?
Pf Dd2 growth: -23%

How did COc1cccc(CNCc2cccn2-c2nnc(N3CCN(c4ccccc4)CC3)s2)c1 do in these assays?
Pf Dd2 growth: 10µM*

Results for CCC(=O)Nc1ccc(C2(C(=O)NC3CC3)CCCCC2)cc1 ?
Pf Dd2 growth: -19%

How did CN(C)CC(=O)N1Cc2ccccc2CC2(CCN(CC3CCOCC3)C2)C1 (stereo not given) do in these assays?
Pf Dd2 growth: -21%

Results for COCc1cc(CNC(=O)c2ccc(C3CCNC3)cc2)[nH]n1 (stereo not given) ?
Pf Dd2 growth: 7%

What do the screens show for `O=C(c1ccc2c(c1)OCO2)N1CCCC(n2cc(-c3nc(-c4ccccc4)no3)nn2)C1` (stereo not given)?
Pf Dd2 growth: inactive

How did O=C(CCc1ccc(-c2ccc(Cl)cc2)[nH]1)N[C@@H]1C[C@@H]2OCC[C@@H]21 do in these assays?
Pf Dd2 growth: inactive

How did COc1cc(NC(=O)CSc2nc(-c3ccccc3)no2)cc(OC)c1 do in these assays?
Pf Dd2 growth: 1.1µM*

What do the screens show for `COc1ccc(-c2nn(-c3ccccc3)cc2C(=O)Nc2ccccc2OC)cc1`?
Pf Dd2 growth: inactive

What do the screens show for `COc1ccc(OC)c([S+](=O)([O-])c2nnn3c2nc(NC2CCCC2)c2ccccc23)c1`?
Pf Dd2 growth: -10%

Results for COc1ccc(CCNC(=O)c2ccc3c(c2)N(Cc2cccc(Cl)c2)C(=O)CS3)cc1OC ?
Pf Dd2 growth: -4%

How did O=C(NCc1ccccc1)C1CCCN(C2CCN(C(=O)c3ccco3)CC2)C1 (stereo not given) do in these assays?
Pf Dd2 growth: -18%

How did COC[C@@H]1CN(C(=O)c2ccc(OC)cc2OC)C[C@H]1c1ccccn1 do in these assays?
Pf Dd2 growth: -28%

Results for O=C(NCCN1CCCC1)c1c(OCC2CC2)cc(=O)n2c1CCOCC2 ?
Pf Dd2 growth: 13%

What do the screens show for `Cc1cccc(C)c1NC(=O)Cn1cccc1-c1nc(-c2ccc(F)cc2)no1`?
Pf Dd2 growth: 36%

How did Cc1ccc(C2(O)CCN(C(=O)C(=O)c3cccnc3)CC2)nc1 do in these assays?
Pf Dd2 growth: -7%

Results for O=C(c1ccc(C2CCNC2)cc1)N(Cc1ccccc1)CC1CCC1 (stereo not given) ?
Pf Dd2 growth: 13µM*

How did COc1ccc(-c2cc(N3CCN(C(=O)c4ccc(C)cc4)CC3)n[nH]2)cc1 do in these assays?
Pf Dd2 growth: -11%

What do the screens show for `Cc1ccc(NC(=O)C(=O)NCC(c2ccc3c(c2)OCO3)N2CCN(c3ccccc3)CC2)cc1` (stereo not given)?
Pf Dd2 growth: -2%

How did Cn1nccc1C(=O)N1CCC2(CC1)CC(N(Cc1ccc(F)cc1)C1CC1)CCO2 (stereo not given) do in these assays?
Pf Dd2 growth: -22%

How did Cn1c(CCNC(=O)CN2CC3CC(C2)[C@H]2CCCC(=O)N2C3)nc2ccccc21 (stereo not given in full) do in these assays?
Pf Dd2 growth: -30%

Results for Cc1cc(F)ccc1-c1[nH]nc2ncc(-c3ccsc3)nc12 ?
Pf Dd2 growth: inactive

How did CN(C(=O)Cn1cccc1-c1nc(-c2ccccc2)no1)c1ccc(F)cc1 do in these assays?
Pf Dd2 growth: inactive

Results for Cn1ccc(C(=O)N2CCCC(CCc3ccccc3C(F)(F)F)C2)n1 (stereo not given) ?
Pf Dd2 growth: -7%

Results for C=CCn1cc(CN2CCOc3c(O)cc(-c4cccc(Cl)c4)cc3C2)cn1 ?
Pf Dd2 growth: 11µM*

Results for N#Cc1cccc(CN2CCc3ncc(C(=O)NCCOc4ccccc4)n3CC2)c1 ?
Pf Dd2 growth: -1%[44.1 µM]

What do the screens show for `N#Cc1ccc(C(=O)N2CCCC(n3cc(-c4nc(-c5ccccc5)no4)nn3)C2)cc1` (stereo not given)?
Pf Dd2 growth: 4.5µM*

How did CN1CCCN(S(=O)(=O)c2cccc(Cl)c2)c2ccccc21 do in these assays?
Pf Dd2 growth: 11µM*

How did CCOc1ccc(CN2C(=O)c3ccccc3Sc3ccc(C(=O)OC)cc32)cc1 do in these assays?
Pf Dd2 growth: 16%

What do the screens show for `c1ccc(CC2=NOC3(CCCN(Cc4ccns4)C3)C2)cc1` (stereo not given)?
Pf Dd2 growth: 6.3µM*

Results for COc1ccc(Cn2c(C3CCN(C(=O)c4ccc(OC)cc4)CC3)n[nH]c2=O)cc1 ?
Pf Dd2 growth: -23%

Results for COc1ccc(CNc2nc3ccccc3c3nc(-c4ccccc4)nn23)cc1 ?
Pf Dd2 growth: inactive

Results for CN1CCC([C@@H]2CN(C(=O)CCCc3c[nH]c4ccccc34)C[C@H]2C(N)=O)CC1 ?
Pf Dd2 growth: 15%

Results for Cn1cc(C(=O)N2CC[C@@](C)(O)[C@@H](O)C2)c2ccccc21 ?
Pf Dd2 growth: -3%

How did Cc1cnc(C(=O)NC2C[C@H]3CC[C@@H](C2)N3C(=O)c2ccc(C)c(F)c2)cn1 (stereo not given in full) do in these assays?
Pf Dd2 growth: inactive

How did O=C(C1CC1)N1CCC(Cc2nncn2-c2ccccc2)C1 (stereo not given) do in these assays?
Pf Dd2 growth: -10%

Results for COc1ccc(CNC2(Cc3cc(C(=O)N4CCCCC4)on3)COC2)cc1 ?
Pf Dd2 growth: inactive
